Results as given in PubChem BioAssay AID1159506 (National Center for Advancing Translational Sciences (NCATS), 2015).
The full ranking holds about 59,000 sequences; the median of the read-out is about -0.00055, and the lowest 2% start at about -2. The entries come from a sample that favours the lowest values as a whole.

Assay: Identification of proteins required for the processing of the EWS-FLI1 nascent transcript;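 note: robust z of luciferase light less the median z of siRNAs with the same seed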
Conditions: TC32 Ewing sarcoma NR0B1-luc vs CMV-luc (EWS-FLI1 target promoter against control promoter), 48 h; screened at 20 nM (by protocol)
Protocol: Ewing sarcoma (ES) cells depend on the EWS-FLI1 fusion transcription factor for cell survival. Using an assay of EWS-FLI1 activity and genome-wide siRNA screening we have identified proteins required for the processing of the EWS-FLI1 nascent transcript. Parallel genome-wide siRNA-mediated RNAi screens were conducted in Ewing sarcoma TC32 cell lines expressing a luciferase (luc) reporter protein driven by either the promoter of the EWS-FLI1 target gene NR0B1 (TC32-NR0B1-luc) or the CMV promoter (TC32-CMV-luc). Luciferase activity was assessed 48 hours post siRNA-transfection.
Twenty microl of serum-free media containing Lipofectamine RNAiMax (0.05 microl) was added to wells containing siRNA (0.8 pmol). Lipid and siRNA were allowed to complex for 45 min at ambient temperature before addition of 600 cells in RPMI-1640, 20% FBS to yield final transfection mixtures containing 20 nM siRNA in RPMI-1640, 10% FBS. Luciferase expression was measured using OneGlo (Promega, Madison, WI). The genome-wide screening campaign was conducted using Ambion's human genome library version 4.1 (Ambion, Austin TX). This library targets approximately 21000 human genes, three siRNAs per gene. Each siRNA is arrayed in an individual well of a 384-well plate. Parallel transfections were conducted in TC32-NR0B1-luc and TC32-CMV-luc cell lines and luciferase expression (OneGlo, Promega) was assayed 48 h later on a PerkinElmer Envision 2104 Multilabel plate reader (PerkinElmer, Waltham, MA). Qiagen's AllStars Negative control was incorporated on all screening plates for normalization (16 wells per plate). Qiagen, Germantown, MDsiGL4 was incorporated as a positive transfection control (16 wells per plate) on all plates. […] The raw luciferase data for the NR0B1- and CMV-luc screens were normalized and z-score-MAD transformed using standard methods (Chung et al., 2008). The miRNA-like seed sequence of every siRNA was determined and the median z-score for all siRNA sequences with the same seed sequence was calculated. This z-score was subtracted from the z-score associated with each siRNA with that seed sequence to generate a seed-adjusted z-score value (Z) that was used when the results for the three siRNAs corresponding to each gene were compared (Marine et al., 2012)

Sequence	seed-corrected z-score
UCAUUGUCUUCUAUCAAUC against FYN	-0.739
UCUGUUUGAUGUUAGGUUG against PACS1	-0.0479
UGUUGAUAAGUUACCAUCC against GPCPD1	0.968
UCAGGCUCAACCACCAGCA against ESRRA	-1.16
AUUGUUAUAGAAGCGGUCU against SPA17	-0.602
UGGUCUGCAAAGGUAAUGC against PLRG1	0.251
UGAGUUUCGCGCUCUCUCC against SLC17A7	-2.93
UCCAUUCCUAUACUAGUCC against ABCG2	-0.43
UCUUCAGCCGCAUCGAUCU against TNNI2	0.556
AAUGUAUCAAGUAUGUCGG against C16orf62	-2.25
UCUGUGUCCACAGAGCCGU against GPR78	-2.26
AAAGUUGCUACAGCUGUCA against SH3BP5	-2.12
UUCCAUAUUACCGAGGUCC against ALCAM	0.291
AAAUUUCACAGGUAAUAUG against OR13D1	-0.485
UCUCUGACAAGUGUGAAGC against DKK1	-0.0537
UAAGGCUCCAGCAUAACAG against MIR924HG	0.428
AAUCGUACACUCUCCGUAG against CHST2	-1.01
UCUUUUAACGACCUCCUGC against SLC35D3	0.495
UCUGGAAUAACGGUGCAGC against C15orf62	-1.54
AAGUGGAACACUCAAGUCC against ZNF471	-1.03
UUCGAUGAACUUCUUUUGC against BROX	1.04
UGAGGUCCACGAUAUCUAG against PYDC1	0.555

Sequence	seed-corrected z-score
UCCAGGUCAAGGGUAACGG against KIF7	-0.853
UAUGCUCUCUGAUCGAAUG against ATG16L1	0.136
UAUCGAACCAACCAGCAUC against MFSD4A	1.1
UCUUCUCGAACAGAGGUCG against F2	-0.0868
UUUGGUAGAAAAUUGCAGA against FJX1	-0.707
UCCGUUUUUGAGAAACUUG against PNLDC1	-0.423
UUCUGGUAGAAGCAUUUCC against ZNF25	-1.93
UGACUAAUAAGAAUGCCCG against SLC2A2	-0.863
AUAAAUGAUACGGGUGCUC against TPI1	-0.201
UGCCUGUAAAGCCGUCUCC against LINC00705	-0.731
UUCGUAGUGGAGUGAAUCC against DHH	-0.195
UCUCGGUCGAUGAAGUACC against KCTD7	-3.05
UCGAUUUUGAGAAUCAAUG against VPS45	0.271
UACUGUCCCAAUGGUCAGC against EZH2	-2.1
UCAGGAUCUGUGGAUACUG against COPB2	-2.55
UAGUUCAUAAUCCAAGUCC against COL6A3	0.0612
UUUACCACAGGUUUCUUCC against HIRIP3	-0.591
UUCGAGUGAAGACAGAAUC against ZNF318	-2.15
UGUCUUCGCACUCUUAUCC against IFRD1	-2.25
UUUCUUACACCAUGAGACG against INTS4	-0.309
ACAGCAAGCAUUCAGAGUC against MMS19	0.146
UUGUCAAAAAGUCCUUUUG against GINS3	0.092

Sequence	seed-corrected z-score
UCAUAGCAAAGGAUCAGCC against CDC42BPB	-3.29
UAGGUAACCAUAGUACUCA against ISY1	-2.1
GAGCCGAACACCACUAUGG against SYNGR1	-0.617
AGUUGAAUAAGAAAGUACC against MTM1	1.55
UAUCUUUCCUGGUAUGUCA against LPCAT3	-0.533
UAUGCGUUUUGGAGAUUCC against PARP8	-0.784
UUAGGGUCAGGAGCAGACA against CYP2F1	-0.167
UUAGAGUUUGCGAAGCAGG against PSG11	0.96
UUAGGGAUGAACCAAGGCA against ATP6V0E1	0.122
AUCGUAGUCAGUGUAUCUG against PPARGC1B	-0.163
AAAAGUGGAACUUCUUCUC against TTLL8	-2.21
UCUAGUAUUACUGCUACUG against DDHD2	0.72
UCUUGCAACAGAGCCCUGA against TESK1	-0.681
AUUCGGGAUAUAUAGAUUG against LIN7C	0.308
UCAAUUUUGAGUCCAUUGG against ANKRD46	0.911
UUAGUUUCUACAUUAUUGU against ENTPD1-AS1	0.559
UUUCGGUACUCGGUUAACC against EIF3FP3	0.962
UCUUGGUCAGGUUUCCUCG against MUSTN1	-0.107
UUCGGAACCGGAGAUCCCA against RIPK4	-0.395
AGAGUGUCAAGCAGCAUGG against EEF1A1P33	-2.33
AACACUUACGCAGUUCUUG against MTCP1	0.193
UACUCUUCCAACGACAGGC against UQCC2	0.919

Sequence	seed-corrected z-score
AAGUUGCUCAGAAACUUGG against WNT9B	-3.07
UCUGUUCCAAUACUGCUUG against CD209	-0.501
AUGGAUUCUUCAAUCGUCC against SMARCAD1	0.8
AGCAUCUUGACAUUCAUCU against MYL4	-0.225
AAACGAUCCAUAUAGUCCG against MIER3	0.02
UUUGUCCUUAGUAAUGAAU against HOXA13	-0.568
AUUGGAUCAGUGGAGCUCU against SPANXN4	0.397
ACAGAUCAAAGAACUGUCC against LGALS4	0.144
UUUAGAGGGACUCUUGUUU against HMGA2	-1.74
UCCAGCUGAACUGUCACUC against TBX10	-0.201
UUCUUUACAUGCUGCAUUC against GALNT11	0.394
AUAAGUUGCAGCAAAAUCC against MAB21L1	-0.725
UAUUUCACGUCGAUAGAGC against TMEM106B	-2.63
GAAUGUUCAUGUGAAAUGC against ZNF365	1.68
AUGGGUUCCAGCAACAAUC against TMEM65	0.797
UUGGUCUAGACUACUCUCC against KRT5	-0.431
UGCCGAACCACUUCCAGAG against TNRC18P2	-1.02
UUCCUUGUUAGCACAGACC against GSR	-0.669
AUUCACACCAGUAUUAGUG against KIAA1456	0.152
